Assay results taken from ChEMBL document CHEMBL4513216, “Probing the Open Global Health Chemical Diversity Library for Multistage-Active Starting Points for Next-Generation Antimalarials” (ACS Infect Dis, 2020).
The whole screen tested about 69,000 compounds, of which about 8,600 (12%) showed an effect of 50% or more. The sample holds strong results, similar compounds and a random draw of the others, so the mix is not that of the screen.

system: Plasmodium berghei; test: Screen against P. berghei liver stage (PbLuc), transformed with Luciferase, at 10uM; assay type: functional, HepG2; conditions: tested at 10 uM

Row | SMILES | INHIBITION [%]
1 | COc1ccccc1COCC(O)CN1CCC(c2ccn[nH]2)CC1 (configuration not stated) | 46.2
2 | CCc1nc(CC(=O)N2CCn3c(C)nnc3C2)cs1 | 27.45
3 | Cc1ccccc1N1CCN(c2cc(N(C)C)ncn2)C(C)C1 (configuration not stated) | 67.4
4 | CCc1cnc(C)nc1N1CCN(C(N)=O)CC1 | 46.1
5 | Cc1cnn(CC2CCCCN2C(=O)CCCc2nc(C)no2)c1 (configuration not stated) | 11.3
6 | CN(C)C(=O)COC1COC2(CCN(c3cccc(F)c3)CC2)C1 (configuration not stated) | 42.7
7 | Cc1cc(C(=O)NCC(c2ccsc2)N(C)C)no1 (configuration not stated) | 24
8 | CC(C)c1noc(CS(=O)(=O)CC(=O)NCCOc2ccccc2)n1 | 61.5
9 | Oc1cc(C2CCCCN2Cc2ccsc2)nc(-c2ccncc2)n1 (configuration not stated) | 10.9
10 | O=C1CSC(C(F)(F)F)c2c(O)nn(C3CCCCC3)c2N1 (configuration not stated) | 38.1
11 | CN1N=C(C(=O)N2CCCC(n3cccn3)C2)CCC1=O (configuration not stated) | 11.9
12 | CCc1cnc(C)nc1N1CCS(=O)(=O)CC1 | 57.3
13 | COCCN1C(=O)CO[C@H]2CN(Cc3ccccc3OC)C[C@H]21 | -17.2
14 | NC(=O)c1cc2c(nc1-c1ccoc1)CCC2 | 30.3
15 | Cc1cc(C)nc(C2CCN(C(=O)CCn3nnc4ccccc43)C2)n1 (configuration not stated) | 22
16 | O=C(NC1CC1)[C@@H]1C[C@@H]2CCN(Cc3ccccc3)C[C@H]2O1 | 29.9
17 | Cc1nc(C2CCCN2C(=O)CC2CCCC2)ncc1C(N)=O (configuration not stated) | 17.1
18 | CC(=O)N1CCN(C2CCc3ccccc32)CC1 (configuration not stated) | 64.7
19 | CN(C)CCN1CCO[C@H]2CN(Cc3cnn(C)c3)C[C@H]21 | -57.1
20 | COCCNC(=O)C1CN(Cc2csc(C)n2)Cc2ccnn2C1 (configuration not stated) | 62.5
21 | CSCCC(=O)N1CCN(CC(C)O)CC1 (configuration not stated) | 68.2
22 | O=C1C[C@H]2[C@@H](CCN2C(=O)c2cscn2)N1Cc1cccnc1 | 13.7

Row | SMILES | INHIBITION [%]
23 | CN(CC1CC1)c1ccc2ccc(C(=O)NCCN3CCOCC3)cn12 | 23.2
24 | CCc1cc(N2CC(N3CCCCC3C)C2)n2nccc2n1 (configuration not stated) | 12.8
25 | COc1nccc(N2CC[C@@H](N3CCCCCC3)[C@H](O)C2)c1C#N | 42.1
26 | CC(NC(=O)c1cccs1)C(=O)NS(=O)(=O)c1ccc(C#N)cc1 (configuration not stated) | 42.1
27 | O=C(c1ccno1)N1CCc2ncnc(-c3ccncc3)c2CC1 | 35.5
28 | Cc1nn(-c2ccccc2)nc1C(=O)N1CCCC(n2cccn2)C1 (configuration not stated) | 17.4
29 | O=C(CNc1cc(-n2cnnn2)ccc1F)Nc1ccccc1Cl | 41.4
30 | CO[C@@H]1CCC[C@@H](NC(=O)C(C)(C)c2cccc(F)c2)[C@H]1O | 10.855
31 | c1ccc2nc(NCC3(N4CCOCC4)CCSC3)cnc2c1 (configuration not stated) | 46.6
32 | CC[C@H](Cn1ncc2ccccc2c1=O)NC(=O)c1ccccn1 | 31.3
33 | CCn1cnnc1CCNc1nc(C)cc(C)c1C#N | 32.775
34 | COC(=O)NCc1cc2n(n1)CCCN(C(C)=O)C2 | 9.3
35 | CC(=O)c1cccc(OCC(=O)NS(=O)(=O)c2cccs2)c1 | 2.97
36 | CCC1(CC)C(=O)NC(=O)N/C1=N/c1cccc(OC)c1 | 58.2
37 | O=C(NCCc1ccn(-c2ccccc2)n1)N1CCCC(O)C1 (configuration not stated) | -16
38 | O=C(c1ccc[nH]1)N1CCc2c(cccc2S(=O)(=O)N2CCOCC2)C1 | 22.2
39 | c1cncc(-c2nccc(CN3CCC(N4CCCCC4)CC3)n2)c1 | 17.1
40 | Cc1ccc(C(=O)N2Cc3ccccc3OC3(CCOCC3)C2)cn1 | 52
41 | CCCNC(=O)c1sccc1N(C)S(=O)(=O)c1ccc(Cl)cc1 | 23.7
42 | CN1CCOC(CNCCOc2ccc(C#N)cc2)C1 (configuration not stated) | 71.1
43 | CCNC(=O)[C@@H]1C[C@H](N)CN1C1CCN(c2ccccc2OC)CC1 | 55.4
44 | CC(NC1CCCC1)c1ccccc1-n1cccn1 (configuration not stated) | -8.66

Row | SMILES | INHIBITION [%]
45 | CCc1nc(CN(C)CC(=O)NC(C)C)cs1 | 14.8
46 | CC(C)(C)c1nc(CN2CCC(N3CCCCC3)CC2)no1 | 56.3
47 | Cc1cccc(C(=O)N2CCC(c3n[nH]c(C4CC4)n3)CC2)c1 | 44.1
48 | Cc1nc(CSCc2ccc(OCC(F)(F)F)nc2)no1 | 40.7
49 | C[C@H]1C(=O)NC[C@H]2CN(CCc3ccccc3)C[C@H]21 | -23.3
50 | Cn1ncc2c1NC(=O)CC2c1c(Cl)cccc1Cl (configuration not stated) | 25.1
51 | CC(C)[C@@H]1CN(Cc2ccccn2)C[C@H]1NS(=O)(=O)N(C)C | 9.72
52 | CCN(CC)CC1CN(CCc2ccccc2)Cc2nccn2C1 (configuration not stated) | 0.139
53 | CCC(Nc1nccc(C2CCCC2)n1)c1ncccc1C (configuration not stated) | -24.8
54 | CCc1ccccc1OC1CN(C(=O)c2ccnc(OC)c2)C1 | 61.1
55 | N#Cc1ccnc(SCC2CN=C(N3CCOCC3)S2)c1 (configuration not stated) | 52.6
56 | Cc1nc(-c2ccccc2)ccc1C(=O)N1CCn2c(C)nnc2C1 | -0.758
57 | CC(C)(C)OC(=O)NC1CCC(NC(=O)c2ccc[nH]2)CC1 (configuration not stated) | 12.7
58 | CS(=O)(=O)N1CCC(C(=O)NC(Cc2ccsc2)c2nccs2)CC1 (configuration not stated) | 38.1
59 | Cc1nc(C)n(C2CCCN(C(=O)c3ncoc3C(C)C)C2)n1 (configuration not stated) | 38.5
60 | CC(C)c1nnsc1CNC(=O)C1CCN(C(C)C)CC1 | 5.94
61 | CN(C)Cc1cccc(-c2cccnc2C(=O)NCc2ccccn2)c1 | 14.85
62 | CCc1ccc(C2COCCN2C(=O)Nc2ccc(C(N)=O)c(Cl)c2)o1 (configuration not stated) | 78.3
63 | CC(C)N(Cc1ccccn1)S(=O)(=O)N1CCCC1c1ccco1 (configuration not stated) | 7.515
64 | COCCCNC(=O)CN1CCSC(c2ccccc2)C1 (configuration not stated) | 3.88
65 | Fc1ccc(-c2cnc(CN3CCOC(Cn4cccn4)C3)o2)cc1 (configuration not stated) | -21.8
66 | Cc1cnc2c(c1NCc1ccc3c(c1)OCO3)c(=O)n(C)c(=O)n2C | 73.3

Row | SMILES | INHIBITION [%]
67 | COC(=O)c1cc(OC)ccc1NCC(=O)NCC(=O)N1CCCC1 | 2.03
68 | CN(C)[C@@H]1CN(C(=O)CCc2ccccc2)[C@@H]2CCCO[C@H]12 | 8.66
69 | CN(C)C(=O)COCc1cncc2c1CCN(Cc1ccccc1)C2 | -45.5
70 | CN(C)C(=O)CCC[S+]([O-])Cc1cc(Cl)ccc1Cl (configuration not stated) | 57.3
71 | COCCN1C[C@@H](C)[C@@]2(COCCN(C(=O)c3ccncc3)C2)C1 | -8.85
72 | CC(=O)c1cccc(S(=O)(=O)NCc2cccnc2N(C)C)c1 | 42
73 | CN(C)CC(=O)NC1CC(=O)N(CCc2ccccc2)C1 (configuration not stated) | 11.2
74 | Cc1nccn1CC1CCN(C(=O)c2cccs2)CC1 | 14.2
75 | Cc1nc(CCCNC(=O)Nc2ccc(F)cc2F)n[nH]1 | 56.5
76 | CCCOc1ccc(C(=O)N2CC[C@@H]3CC[C@H](C2)N3)cc1Cl | -4.4
77 | Cc1cc2c(N)nc(=O)n(CC(=O)Nc3ccccc3)c2s1 | 1.45
78 | CC(C(=O)O)n1nc(C(F)(F)F)c(Br)c1C1CC1 (configuration not stated) | 38.3
79 | CC(C)CNC(=O)C1CC(=O)N(c2n[nH]c3ccccc23)C1 (configuration not stated) | -11.7
80 | COC(=O)c1ccc(OC)c(OC23CCCN(CC2)C3)c1 (configuration not stated) | -9.76
81 | CC(C)[C@H](NS(C)(=O)=O)C(=O)NCc1cc(-c2cccc(Cl)c2)nn1C | 45.6
82 | C1CCN(CCOC2CCNC2)CC1 (configuration not stated) | 5.42
83 | Cc1ccc(CNC(=O)CNCC2CCN(CCO)CC2)s1 | 10.6
84 | Cc1ccc(CN2CCC3(CCCN(S(C)(=O)=O)C3)C2)o1 (configuration not stated) | 24.9
85 | Cc1nnc2n1CCN(C(=O)c1cc(Br)c(Cl)[nH]1)C2 | 18.85
86 | CC(C)[C@H](N)c1nnc(SCC(=O)Nc2ccc(Br)cc2)o1 | 25.3
87 | Cn1ncc2c(=O)[nH]c(CN3CCc4sccc4C3)nc21 | 13.3
88 | CCCN1CCC(c2nc3ccc(-c4ccncc4)cn3n2)CC1 | 16.8

Row | SMILES | INHIBITION [%]
89 | Cc1nc(C)n(CC2CCCN(CC(=O)Nc3cc(C)on3)C2)n1 (configuration not stated) | -18.945
90 | CCN(CC)CCN(C)Cc1cn(C)nc1-c1ccc2c(c1)OCCO2 | 39.4
91 | CO[C@@H]1CCN(C2CCOCC2)C[C@@H]1Cc1ccccc1 | -84.9
92 | NC(=O)c1ccc(N2CCCCC2)c(NC(=O)c2ccc(Br)cc2)c1 | 39.5
93 | CN1CCOC[C@H]1c1nc(-c2ccccc2)c[nH]1 | -23.1
94 | COCc1noc(CN2CCCCC2CCc2cccs2)n1 (configuration not stated) | 51.2
95 | Cc1cc(C(=O)N2CCN(c3nc4c(C(C)C)cccc4s3)CC2)on1 | 92.1
96 | O=C(NC1CCN(c2ccccc2OC(F)F)C1)c1c[nH]nn1 (configuration not stated) | -39.7
97 | Cc1cc2c(=O)n3c(nc2s1)CCN(C(=O)c1scnc1C)CC3 | 40.9
98 | Cn1nnc2c(N3CC(C(=O)NCCC4=CCCCC4)C3)ncnc21 | -19.1
99 | N#Cc1ccc(N2CCCC(CO)(CCOc3ccccc3)C2)nc1 (configuration not stated) | 59.1
100 | CNC(=O)NC(=O)CCN1CCCC1c1nc(C2CCCCC2)co1 (configuration not stated) | -11.3
101 | Cn1nc(C(=O)NCc2ccccn2)c2c1CCS(=O)(=O)C2 | -45
102 | O=C(NC1CCCC1)N1C[C@H]2CN(c3ccccn3)C[C@@]2(C(=O)O)C1 | 6.27
103 | CCOC(=O)N1CCC(Nc2cc(CC)nc3c(C)c(C)nn23)CC1 | -31.4
104 | O=C(CCc1nnc(-c2ccccc2)o1)N1CCCC1c1ccccn1 (configuration not stated) | 17.8
105 | COCCOc1ccc(NC(=O)N2CCOC(C(N)=O)C2)cc1F (configuration not stated) | 15.9
106 | CC(=O)c1ccc(S(=O)(=O)NCc2cccnc2N(C)C)cc1 | 66.7
107 | CC(C)c1nc2n(n1)CC(NCC(=O)NCCC1=CCCCC1)CC2 (configuration not stated) | 51.1
